Activity calls are given as the source filed them. The rule behind the calls is not given here.
tested on: not listed separately; experiment: KCC2 and NKCC1 inhibition by rubidium flux, cell-based, NKCC1 counter-screen (AID 1734); details: KCC2-expressing cells, NKCC1 counter-screen, at 5 µM

Structure (SMILES)	inhibition [%]
Cc1ccc(NC(=O)c2ccccc2NS(=O)(=O)c2ccc(Cl)s2)cc1	65.1
O=C(NCCOc1ccccc1F)c1ccccc1SCc1ccc(F)cc1	34.2
CCc1ccc(OCCNC(=O)c2ccccc2SCc2ccc(F)cc2)cc1	45.3
Cc1nc(CC(=O)Nc2nc(-c3ccccc3)cs2)cs1	35.5
O=C(/C=C/c1ccccc1)Nc1scc(-c2ccccc2)c1C(=O)O	25.2
O=C(Cn1cnc2c(nnn2Cc2ccc(F)cc2)c1=O)N1CCCc2ccccc21	28.1
O=C(O)CCn1c(SCc2cccc3ccccc23)nc2ccccc21	57.5
CC(C)c1onc(C(=O)N2CCN(Cc3ccccc3)CC2)c1[N+](=O)[O-]	6.1

same assay, conditions: KCC2-expressing cells, NKCC1 counter-screen, at 50 µM

Structure (SMILES)	inhibition [%]
O=C(CN1C(=O)NC2(CCCC2)C1=O)Nc1nc(-c2ccc(F)cc2)cs1	43.6
O=C(Cn1cnc2c(nnn2Cc2ccccc2)c1=O)N1CCCc2ccccc21	33.2
CC1Cc2ccccc2N1C(=O)c1ccc(N2CCCC2)c([N+](=O)[O-])c1 (configuration not stated)	48.5
CCOc1ccc(N2C(=O)C3Sc4[nH]c(=O)sc4C(/C=C/c4ccccc4)C3C2=O)cc1 (configuration not stated)	90.8
Cc1csc(NC(=O)CSc2ccc(-c3ccccc3)nn2)n1	19.7
O=C(Nc1ccc(S(=O)(=O)NCc2ccccc2)cc1)c1ccccc1[N+](=O)[O-]	31.2
Cc1ccc(-c2ccc(S(=O)(=O)NCC3CCCO3)cc2)cc1 (configuration not stated)	26.6
O=C(NCC1CCCN(C(=O)c2cccnc2)C1)c1ccc(-c2ccccc2)cc1 (configuration not stated)	40.3
Cc1ccc(Nc2nnc(SCC(=O)c3cc4ccccc4o3)s2)cc1C	53.4
CN(Cc1ccccc1)S(=O)(=O)c1ccc(Cl)c(C(=O)NCCc2ccccn2)c1	53.4
O=C(CCS(=O)(=O)Cc1ccccc1)Nc1nc2c(s1)CCCC2	37.1
O=S(=O)(NCc1ccccc1)c1ccc(Cl)c(S(=O)(=O)NCc2ccccc2)c1	30.5
CCOc1ccc(Nc2n[nH]c(=S)s2)cc1	67.4
O=C(Cn1cnc2c(nnn2Cc2ccccc2)c1=O)c1ccc(Cl)cc1	40.6
Cc1cnc(NC(=O)CSc2nnc(Cc3ccccc3)o2)s1	16.8
CCCn1c(N)c(C(=O)CSc2nnc(Cc3ccccc3)o2)c(=O)n(C)c1=O	28.3
O=C(OCC(=O)N1CCN(C(=O)c2ccco2)CC1)c1sc2ccccc2c1Cl	55.4
Cc1ccc(NC(=O)c2ccccc2NS(=O)(=O)c2ccc(Cl)s2)cc1	68.4
O=C(NCCOc1ccccc1F)c1ccccc1SCc1ccc(F)cc1	45.8
CCc1ccc(OCCNC(=O)c2ccccc2SCc2ccc(F)cc2)cc1	47.9
Cc1nc(CC(=O)Nc2nc(-c3ccccc3)cs2)cs1	38.1
O=C(/C=C/c1ccccc1)Nc1scc(-c2ccccc2)c1C(=O)O	72.8
O=C(Cn1cnc2c(nnn2Cc2ccc(F)cc2)c1=O)N1CCCc2ccccc21	27.7
O=C(O)CCn1c(SCc2cccc3ccccc23)nc2ccccc21	80.5
CC(C)c1onc(C(=O)N2CCN(Cc3ccccc3)CC2)c1[N+](=O)[O-]	15.5

biological target: Solute carrier family 12 member 5 (Homo sapiens) (UniProt Q9H2X9); experiment: as above; details: KCC2-expressing cells
Sequence (Q9H2X9 whole entry, looked up): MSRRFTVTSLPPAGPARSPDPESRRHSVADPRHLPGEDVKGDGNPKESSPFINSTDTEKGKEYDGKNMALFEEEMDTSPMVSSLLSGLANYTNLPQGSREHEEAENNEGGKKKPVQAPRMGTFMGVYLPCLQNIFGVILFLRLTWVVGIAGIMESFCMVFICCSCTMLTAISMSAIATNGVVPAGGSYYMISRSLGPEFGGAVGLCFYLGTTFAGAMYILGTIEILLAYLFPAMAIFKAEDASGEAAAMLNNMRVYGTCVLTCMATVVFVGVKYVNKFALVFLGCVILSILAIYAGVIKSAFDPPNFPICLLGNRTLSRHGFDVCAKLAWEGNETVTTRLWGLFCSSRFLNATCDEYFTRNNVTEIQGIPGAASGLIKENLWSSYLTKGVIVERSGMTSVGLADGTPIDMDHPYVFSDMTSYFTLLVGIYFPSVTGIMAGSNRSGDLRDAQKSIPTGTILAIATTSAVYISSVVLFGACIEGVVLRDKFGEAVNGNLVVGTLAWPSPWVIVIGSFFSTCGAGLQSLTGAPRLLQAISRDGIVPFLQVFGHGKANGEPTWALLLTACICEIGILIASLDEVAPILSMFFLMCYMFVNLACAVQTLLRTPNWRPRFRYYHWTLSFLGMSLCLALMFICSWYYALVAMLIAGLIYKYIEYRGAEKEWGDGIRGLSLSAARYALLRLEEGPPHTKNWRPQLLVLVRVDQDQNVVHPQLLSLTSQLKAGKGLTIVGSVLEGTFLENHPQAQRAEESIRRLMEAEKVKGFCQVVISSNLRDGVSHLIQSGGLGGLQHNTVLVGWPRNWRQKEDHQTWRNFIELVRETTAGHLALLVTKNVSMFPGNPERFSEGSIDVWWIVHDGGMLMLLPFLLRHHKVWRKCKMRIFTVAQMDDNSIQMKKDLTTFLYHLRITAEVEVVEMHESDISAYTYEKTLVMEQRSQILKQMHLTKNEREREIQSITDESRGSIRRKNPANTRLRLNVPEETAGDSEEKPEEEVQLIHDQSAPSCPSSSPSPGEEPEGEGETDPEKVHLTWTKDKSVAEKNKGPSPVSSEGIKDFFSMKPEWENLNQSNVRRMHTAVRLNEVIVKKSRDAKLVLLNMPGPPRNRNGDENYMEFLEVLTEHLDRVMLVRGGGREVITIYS

Structure (SMILES)	outcome
O=C(NCC1CCCN(C(=O)c2cccnc2)C1)c1ccc(-c2ccccc2)cc1 (configuration not stated)	inactive
CCOc1ccc(Nc2n[nH]c(=S)s2)cc1	inactive
Cc1ccc(NC(=O)c2ccccc2NS(=O)(=O)c2ccc(Cl)s2)cc1	inactive
CCc1ccc(OCCNC(=O)c2ccccc2SCc2ccc(F)cc2)cc1	inactive

Source: PubChem BioAssay AID1734 (Vanderbilt High Throughput Screening Facility, 2009)
